A selection: hits, their analogues and other compounds. The true share with any hit is near 0.72%.
PKA-R2B activ: PKA-R2B complex activation; P22694+P31323; PKA-R2B holoenzyme dissociation, Cy5-IP20 fluorescence polarization; R2B truncated from residue 108, S112A mutant; 0% DMSO only, 100% 113 µM cGMP; activation, % at 11.4 µM; 340,000 compounds, 0.079% hits;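 active = activation above a cutoff set at the mean over all compounds plus 3 SD, cut at about 18% in these data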;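 note: higher means more holoenzyme dissociation and a rise in polarization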
Target sequence (P31323 whole entry, looked up, other chains not shown, the tested form may be a part): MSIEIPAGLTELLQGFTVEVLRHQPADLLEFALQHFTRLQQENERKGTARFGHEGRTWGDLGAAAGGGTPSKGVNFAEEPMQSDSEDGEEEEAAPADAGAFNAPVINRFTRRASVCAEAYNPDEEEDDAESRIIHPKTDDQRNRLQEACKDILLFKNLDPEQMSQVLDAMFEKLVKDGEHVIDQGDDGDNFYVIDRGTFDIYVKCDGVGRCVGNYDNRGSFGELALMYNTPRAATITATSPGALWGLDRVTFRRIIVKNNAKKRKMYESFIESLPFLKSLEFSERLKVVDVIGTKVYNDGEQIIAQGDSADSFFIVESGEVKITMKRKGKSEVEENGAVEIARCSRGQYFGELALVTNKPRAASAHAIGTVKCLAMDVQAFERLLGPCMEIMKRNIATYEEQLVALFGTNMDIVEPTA
PolyA inhibitor: inhibitors of polyadenylation in S. cerevisiae; S. cerevisiae SKY197-pL101 polyadenylation reporter, beta-gal luminescence; efflux-impaired pdr1/pdr3 knockout yeast; score 100 = 6 SD above DMSO; activity score, % at 12 µM; 300,000 compounds, 0.02% hits; AID 1875;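 active = lowest replicate activity score at least 50, where 100 means six control SD above control mean; inconclusive = lowest score under 50 but half or more replicates reach 50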;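 note: yeast exposed to compound for 9 h at 30 °C; higher score means more reporter readthrough which indicates perturbed polyadenylation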
PKA-R1A act: PKA-R1A complex activation; PKA-R1A dissociation, Cy5-IP20 fluorescence polarization; scaled: DMSO 0%, 113 µM cGMP 100%; P00514+P68181; 340,000 compounds, 0.083% hits; activation, % at 11.4 µM; AID 504707;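 active = percent activation above the mean of all tested compounds plus 3 SD, cut at about 19% in these data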;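 note: higher means more PKAc released from R1A so a rise in polarization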
Neddylation inh: inhibitors of human cullin neddylation. 360,000 compounds, 0.58% hits. AID 651699. calls only at 25 µM. TR-FRET cullin neddylation, biochemical. P61081+Q13564; in the data active = inhibition above about 36%
Neddyl inh conf: cullin neddylation inhibition, confirmation | shares compounds with Neddylation inh | TR-FRET cullin neddylation biochemical assay | calls only at 25 µM | 1,800 compounds, 13% hits | AID 652217; in the data active = inhibition above about 40%;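 note: neddylation substrate is the cullin 1 ring ligase complex with SKP2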
* marks the source's active call; other numbers are inactive results; i = inactive; ? = inconclusive; nt = no result shown; + = active, no number.

SMILES | PKA-R2B activ | PolyA inhibitor | PKA-R1A act | Neddylation inh | Neddyl inh conf
CC1=CC(=O)C(C(C)C)=C/C1=N/OC(=O)c1cccc([N+](=O)[O-])c1 | -5 | -9 | 1 | i | nt
CC(Oc1ccc(Cl)cc1Cl)C(=O)NNC(=O)C(=O)N1CCCC1 (stereo not given) | -3 | -9 | 2 | i | nt
COc1cccc(-c2nc(C#N)c(N3CCN(C(=O)c4ccco4)CC3)o2)c1 | -13 | 3 | -2 | + | i
CC1Sc2ccccc2N(Cc2ccc(OC(F)(F)F)cc2)C1=O (stereo not given) | nt | nt | nt | i | nt
CCC(=O)N(Cc1ccco1)Cc1cc2cc3c(cc2[nH]c1=O)OCO3 | 3 | -3 | -9 | + | i
CCOc1ccc(NC(=S)N2CCN(c3ccc(N4CCOCC4)nn3)CC2)cc1 | -5 | -4 | -12 | + | i
c1ccc(Cn2c(-c3ccccc3)nc3nc4ccccc4nc32)cc1 | 3 | -40 | -7 | + | i
O=C(COc1ccccc1)Nc1nnc(-c2ccccc2)o1 | 7 | -20 | -2 | i | nt
CCOc1ccc(C2/C(=C(\O)c3ccc4c(c3)OCCO4)C(=O)C(=O)N2Cc2cccnc2)cc1OCC (stereo not given) | -12 | 0 | -7 | i | nt
COc1ccc(CCNC(=O)CCOc2ccc(C(C)(C)C)cc2)cc1OC | -11 | -14 | -17 | i | nt
CC(C)(C)NC(=O)NC(=O)CN1c2cccc3cccc(c23)S1(=O)=O | -3 | 19 | 5 | i | nt
COc1cc2c(cc1O)C(Cc1ccc(O)cc1)[N+](C)([O-])CC2 (stereo not given) | -2 | -6 | 7 | i | nt
CN(C)c1ccc(NC(=O)CSc2nc3ccccc3c(=O)n2CC2CCCO2)cc1 (stereo not given) | -5 | 12 | 3 | i | nt
O=C(Cn1cnc2c(cnn2-c2ccc(F)cc2)c1=O)N1CCN(c2ccccc2F)CC1 | -2 | 15 | -2 | i | nt
CCOC(=O)c1c(C)nc2c(c1-c1ccccc1)C(=O)c1ccccc1-2 | 10 | -3 | 20* | i | nt
COc1ccc(-c2cc(C(=O)N(C)CCc3ccc(OC)c(OC)c3)c3ccccc3n2)cc1 | 0 | -12 | 6 | + | i
Cc1cccc(C(=O)Oc2ccc3ccc(O)cc3c2)c1 | -9 | 9 | -9 | i | nt
Nc1ccc(C(=O)N/N=C/c2cn(Cc3ccccc3F)c3ccccc23)cc1 | -11 | -2 | -2 | i | nt
O=C(N/N=C/c1c[nH]c2ccccc12)c1cc(Cl)ccc1O | -4 | 2 | 0 | + | i
Cc1cc2n(n1)C(c1ccc3c(c1)OCO3)Nc1ccccc1-2 (stereo not given) | 1 | -9 | 5 | + | i
Cc1ccc(NC(=O)C(C)SCc2nc3sc(C)c(C)c3c(=O)[nH]2)nc1 (stereo not given) | -7 | 1 | -13 | i | nt
O=C(O)c1ccccc1NS(=O)(=O)c1ccc2c(c1)OCCO2 | 2 | -7 | -9 | + | nt
COc1ccc(OC)c(/C=C/C(=O)OCC(=O)NC2CCCCCCC2)c1 | 11 | nt | -4 | + | nt
CN(C)c1ccc(-c2[nH][nH]c(=O)c2NC(=O)c2ccc3ccccc3n2)cc1 | nt | nt | nt | i | nt
CCCc1cc(=O)oc2c(C)c(OCC(=O)N3CCC[C@@H]3C(=O)O)ccc12 | -6 | -7 | 5 | + | i
SMILES | PKA-R2B activ | PolyA inhibitor | PKA-R1A act | Neddylation inh | Neddyl inh conf
COC(=O)C1=C(C)Nc2sc(C(N)=O)c(N)c2C1c1ccncc1 (stereo not given) | 3 | -13 | -20 | + | i
Cc1ccc(-c2c(C(=O)N/N=C/c3ccc(OC(C)C)cc3)nnn2-c2nonc2N)cc1 | -6 | -13 | -3 | + | i
COc1ccc(NC(=O)NNC(=O)c2ccc3ccccc3c2O)cc1OC | -15 | -7 | -15 | + | i
CCCCCCC(=O)Nc1c2c(nc3ccccc13)N(C)CC2 | 7 | 9 | 2 | nt | nt
COC(=O)c1ccccc1NC(=O)NCC1CCCO1 (stereo not given) | -6 | -8 | -10 | + | i
Cn1ncc(Br)c1C(=O)NC1CCCCCC1 | -10 | -13 | 7 | i | nt
Cc1cc(N2CCN(C)CC2)nc2ccc(NC(=O)CCC(=O)NCc3ccco3)cc12 | 3 | 8 | 11 | + | i
CC1(C)CC2(CCO1)C(Nc1ccccc1)=NC(=S)N2CC(N)=O (stereo not given) | -3 | 1 | 1 | + | i
